# Results: PubChem BioAssay AID488890 (Southern Research Specialized Biocontainment Screening …, 2010)
# The campaign covered roughly 320,000 compounds. About 1,300 (0.41%) were called active. Not shown: some 3% with an inconclusive outcome. No rule for the calls is given here. A selection follows. Measured potencies and affinities stand elsewhere.
# Experiment: growth inhibition of non-replicating M. tuberculosis (AID 488890);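 also: plate controls were DMSO cells for no effect and high antibiotic wells for full effect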
# Details: Mycobacterium tuberculosis non-replicating, at 25 µM, stronger effect = higher value
row,Compound,inhibition [%]
1,O=C(CC1CCCCC1)NCC1CCCO1 (configuration not stated),69.3
2,Cc1ccc(N(Cc2cc3ccc(C)cc3[nH]c2=O)S(=O)(=O)c2ccccc2)c(C)c1,3.45
3,CCCCOC(=O)C1CCCC(C)N1 (configuration not stated),0.64
4,CCCCOC(=O)C1CCC[C@@H](C)N1 (some centres not stated),-6.13
5,Cc1ccc(NC(=O)COC(=O)CN2C(=O)C3CCCCC3C2=O)cc1S(=O)(=O)N1CCOCC1 (configuration not stated),6.8
6,O=C(N/N=C/c1cc([N+](=O)[O-])ccc1O)C1C2CCCCC21 (configuration not stated),77.2
7,O=C(N/N=C/c1cc([N+](=O)[O-])ccc1O)NC12CC3CC(CC(C3)C1)C2,54.2
8,O=C1NCCCC1C(=O)N/N=C/c1cc([N+](=O)[O-])ccc1O (configuration not stated),15.8
9,CCNC(=O)C(=O)N/N=C/c1cc([N+](=O)[O-])ccc1O,27.1
10,CC1(C)Cc2nc3sc(C(N)=O)c(N)c3cc2CO1,-3.96
11,O=C(CCC1CCCC1)NCCCNC(=O)CCC1CCCC1,72.8
12,Cc1nc([N+](=O)[O-])c(Sc2nc3ccccc3n2C)n1Cc1ccccc1,70.5
13,C=C(C)C(=O)Nc1cccc(C2=NOC3(C2)C[C@H](C(N)=O)N(C(=O)CC#N)C3)c1 (some centres not stated),-3.19
14,CCCCCCCCCn1cc(C(C)=O)c(=O)[nH]c1=O,71.1
15,CCCCCCCCn1cc(C(C)=O)c(=O)[nH]c1=O,79.8
16,COc1ccc(-n2nc(C(=O)NCC(=O)O)c3ccccc3c2=O)cc1,-2.99
17,COc1ccc(NC(=O)Nc2cccc(NC(C)=O)c2)c(OC)c1,15.4
18,COCCNc1nnc(SCC(=O)NNC(=O)c2ccccc2)s1,-9.33
19,CC(=O)Oc1ccc(/C=C2/C(=O)N(c3ccccc3)N=C2C)cc1,32.7
20,COc1ccc(/C=C2/C(=O)N(c3ccccc3)N=C2C)cc1,0.19
21,C(=N\N=C\c1ccccc1)/c1ccccc1,9.87
22,CCc1nn(CCCC(=O)N2CCC(C)CC2)c(=O)c2cc3occc3n12,2.85
23,O=C(NCc1ccc(Cl)cc1)c1cnccn1,68.3

row,Compound,inhibition [%]
1,COc1ccc(CNC(=O)c2cnccn2)cc1,66.2
2,O=C(NCc1ccncc1)c1cnccn1,-7.93
3,NS(=O)(=O)c1ccc(CNC(=O)c2cnccn2)cc1,-8.46
4,CSc1ccc(NC(=O)NCCCN2CCN(c3ccccc3F)CC2)cc1,50.5
5,Cc1cc(C)cc(NC(=O)C2C3C=CC4(O3)C2C(=O)N(CCCN2CCCCC2)C4C(=O)NC2CCCCC2)c1 (configuration not stated),8.2
6,Cc1cc(OC(=O)c2ccc(S(=O)(=O)N3CCCCC3)cc2)c([N+](=O)[O-])c(=O)[nH]1,-2.75
7,Cc1cc(C(=O)OCC(=O)Nc2cc(Cl)ccc2C)c(C)o1,0.98
8,O=C(NCc1ccco1)c1ccc(NS(=O)(=O)c2cccc(F)c2)cc1,29.2
9,CC(C)COc1ccc(C(=O)Nc2ccc(N3CCOCC3)cc2N2CCOCC2)cc1,43
10,O=c1oc2c(O)cccc2cc1-c1nc2ccccc2[nH]1,7.2
11,COc1ccc(-c2cc3cccc(OC)c3oc2=O)cc1,24.1
12,COc1cccc2cc(-c3nnc(-c4ccccc4)o3)c(=O)oc12,79.1
13,COc1cccc2cc(-c3ccccc3)c(=O)oc12,54.4
14,O=C(CNS(=O)(=O)c1ccc(Cl)c(C(F)(F)F)c1)NC1CCCCC1,20.4
15,CC(=O)CSc1nnc(Cc2ccc3c(c2)OCO3)o1,73.1
16,N#CCSc1nnc(Cc2ccc3c(c2)OCO3)o1,73.3
17,Cn1nc(-c2ccccc2)c(COC(=O)c2cccc(Cl)c2)c1S(=O)(=O)c1ccccc1,-7.33
18,CCC(CC)C(=O)Nc1cccc(-c2nc3ccccc3o2)c1,-1.13
19,CC(=O)Nc1cccc(-c2nc3ccccc3o2)c1,8.44
20,CCCC(=O)Nc1cccc(-c2nc3ccccc3o2)c1,-1.01
21,CC(=O)Nc1ccc(-c2nc3ccccc3c(=O)o2)cc1,68.8
22,CC(C)C(=O)Nc1cccc(-c2nc3ccccc3o2)c1,9.28
23,O=C(Nc1cccc(-c2nc3ccccc3c(=O)o2)c1)c1ccccc1,60.9

row,Compound,inhibition [%]
1,O=C(Nc1ccc2nc(-c3ccccc3)oc2c1)c1ccco1,-0.45
2,CCCC(=O)Nc1cccc(-c2nc3cc(C)c(C)cc3o2)c1,-4.03
3,O=P(Oc1ccccc1)(Oc1ccccc1)C(O)c1ccc(Cl)cc1 (configuration not stated),-12
4,COc1cccc(CN2CCNC(=O)C2CC(=O)NC2Cc3ccccc3C2)c1 (configuration not stated),-15.6
5,COc1ccc(C(=O)/C=C\N2CCOCC2)cc1,10.4
6,COCCNC(=S)N1CCC(NC(=O)Nc2ccc(C)cc2)CC1,-2
7,O=C(NCCCNC(=O)c1ccco1)c1ccc(F)cc1,-2.4
8,O=C(c1ccc([N+](=O)[O-])cc1)N1CCSC1c1ccc(Cl)cc1 (configuration not stated),6.9
9,CC(=O)N1N=C(c2ccc(Cl)cc2)CC1c1ccc([N+](=O)[O-])cc1 (configuration not stated),-10.2
10,COc1ccccc1CNC(=O)CCCn1nc(C)c2c(C)n(-c3ccccc3)nc2c1=O,5.28
11,O=C(CNC(=O)N1CC(=O)Nc2ccccc21)Nc1cc(Cl)ccc1Cl,5.7
12,CN1C(=O)N(C)C(c2ccccc2Cl)C2=C1CC(C)(C)CC2=O (configuration not stated),1.21
13,O=C(O)c1ccc(N=N/C(=N\Nc2ccc(C(=O)O)cc2)c2ccccc2)cc1,29.9
14,Brc1ccc(N/N=C(/N=Nc2nn[nH]n2)c2ccccc2)cc1,76.2
15,CCOC(=O)c1nc(C)nc(Sc2n[nH]c(-c3cc(C(F)(F)F)cc(C(F)(F)F)c3)n2)c1C,46.5
16,O=C(O)c1ccccc1C(=O)Nc1ccc(S(=O)(=O)NC2CCCCC2)cc1,-4.02
17,CCC(C)C(NC(=O)c1ccccc1NC(=O)c1ccc(OC)cc1)C(=O)NCCCn1ccnc1 (configuration not stated),7.04
18,CC1(N(O)/C=C2\C=CC=CC2=O)CCCCC1=O (configuration not stated),3.64
19,O=C(CN1CCN(S(=O)(=O)c2ccccc2F)CC1)Nc1ccccc1C(=O)c1ccccc1,27.9
20,C/C(=N\OC(=O)c1c(-c2c(F)cccc2Cl)noc1C)c1nccs1,4.04
21,Cc1onc(-c2cccc(Cl)c2Cl)c1C(=O)O/N=C(\N)c1ccc([N+](=O)[O-])o1,60
22,Cc1onc(-c2c(Cl)cccc2Cl)c1C(=O)O/N=C(\C#N)c1c(Cl)cccc1Cl,4.59
23,Cc1onc(-c2ccccc2Cl)c1C(=O)O/N=C(\N)c1ccccc1,10.2

row,Compound,inhibition [%]
1,O=C(O)c1cccc2c1C(=O)c1ccc(-c3ccc(OC(F)(F)F)cc3)cc1S2(=O)=O,-2.64
2,O=[N+]([O-])c1cc(/C=N/OCc2c(Cl)cccc2Cl)ccc1N1CCOCC1,22.5
3,CCOC(=O)N1CCN(c2ccc(Cl)c(Cl)c2)CC1,75.6
4,COC(=O)N1CCN(c2ccc(Cl)c(Cl)c2)CC1,39
5,Cc1cc(Cl)c(S(=O)(=O)N2CCN(c3cccc(C)c3C)CC2)cc1OCC(N)=O,6.33
6,COC(=O)c1[nH]c2ccc(C)cc2c1NC(=O)C1=COCCO1,2.53
7,COc1cc(C(=O)N/N=C(\c2ccccc2)c2ccccn2)cc(OC)c1OC,43.4
8,O=C(N/N=C(\c1ccccc1)c1cccnc1)c1ccc(O)cc1,-6.44
9,COc1cccc(C(=O)NCCNC(=O)c2ccccn2)c1,-10.9
10,C/C(=N/NC(=O)CNC(=O)c1ccccn1)c1cccc([N+](=O)[O-])c1,-4.01
11,COc1ccc(C(=O)NCCNC(=O)c2ccccn2)cc1,-3.54
12,O=C(c1cccc([N+](=O)[O-])c1)c1ccccn1,2.21
13,O=C(N/N=C(\c1ccccc1)c1cccnc1)c1cc(O)ccc1O,30.3
14,COc1ccc(C(=O)NNC(=O)c2ccccn2)cc1,12.8
15,C(=N\N1CCN(Cc2ccccc2)CC1)/c1ccc(-c2ccccc2)cc1,43
16,Cc1ccc(CNC(=O)Cn2nnc(C(=O)Nc3cccc(C)c3C)c2N)cc1,-3.98
17,CC(C)c1ccccc1NC(=O)c1ccccc1NC(=O)C1CCCCC1,-1.84
18,COc1ccc(C)cc1-n1nnnc1SCC(=O)Nc1cccnc1Cl,17.6
19,O=C(NCC(=O)N1CCN(c2ccccn2)CC1)c1ccc(Br)o1,-3.21
20,Cc1ccc(COC(=O)NCc2cccnc2)cc1,4.06
21,Cc1cc(C)c(C)c(S(=O)(=O)Nc2ccc(C(=O)N3CCCC3)cc2)c1C,5.64
22,O=[N+]([O-])c1ccc2nonc2c1Nc1cccc(F)c1,32.1
23,COc1cc(C(=O)N2CCN(C(=O)c3ccccc3)CC2)cc(OC)c1OC,-17.1

row,Compound,inhibition [%]
1,O=C(CCCN1CCC(c2ccccc2)C1)c1ccc2c(c1)OCCO2 (configuration not stated),12.3
2,COc1ccc(-n2nc3c(c2NC(=O)c2ccco2)CS(=O)(=O)C3)cc1,3.65
3,CC(/C=N/N1CCN(c2ccc(C)cc2)CC1)=C\c1ccccc1,10.7
4,COc1ccccc1N1CCN(C(=O)c2sc3nc(-c4ccc(F)cc4)cn3c2C)CC1,40.2
5,NC(=O)C1CCN(C(=O)c2ccc(-c3ccccc3Cl)o2)CC1,-8.98
6,CC(=O)N1CCN(C(=O)c2ccc(-c3ccccc3Cl)o2)CC1,5.06
7,CC(C)OP(=O)(OC(C)C)C(Nc1ccccn1)c1ccc(F)cc1 (configuration not stated),-0.14
8,O=C(Cn1cnc2c(nnn2Cc2ccc(Cl)cc2)c1=O)OCc1ccccc1,-1.54
9,O=C(Nc1nccs1)C(Cl)(Cl)Cl,5.95
10,Cc1cc(C)c2ccc(N)nc2c1O,41.3
11,Cc1cc(C)c2ccc(C(=O)O)nc2c1O,15.6
12,CC(=N/O)/C(C)=N\NC(=O)c1ccccn1,33
13,O=C(Nc1ncccn1)c1ccc([N+](=O)[O-])cc1,34
14,Cc1cccnc1NC(=O)c1ccc([N+](=O)[O-])o1,70.2
15,O=C(NNC(=O)c1ccc([N+](=O)[O-])o1)c1ccccc1,70
16,O=C(Nc1ccccn1)c1ccco1,2.01
17,O=C1CN(C(=O)CSc2nnnn2-c2ccc(Cl)cc2)c2ccccc2N1,20.5
18,CC(OC(=O)C1CCN(S(=O)(=O)c2ccc(Cl)cc2)CC1)C(=O)NC1CCCCC1C (configuration not stated),17.7
19,COc1ccc(-c2sc3ccc(N4CCOCC4)cc3c2C#Cc2ccsc2)cc1,36.8
20,COc1cccc(C2C(C(=O)OC(C)C)=C(C)N=c3s/c(=C\c4ccc(C(=O)O)cc4)c(=O)n32)c1 (configuration not stated),-6.22
